# Experimental data published in PubChem BioAssay (NCATS).
# Calls of active or inactive are those of the source. Calls follow the shape of the full dose curve.
# Experiment: qHTS drug screen for cell cycle checkpoint inhibitors in PARPi-resistant BRCA-mutant ovarian cancer cell lines. (AID 1963452)
# Details: PEO1/OlaR viability, CellTiter-Glo luminescence, 96 h; stronger effect = lower value
# Outline: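 PEO1, PEO4 and PEO1/OlaR ovarian cancer cells, 600 per well, exposed 96 h at 37C to a dilution series. Viability read by CellTiter-Glo luminescence, normalized to DMSO and empty wells; activity summarized as Z-AUC.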
row,SMILES,Z-AUC
1,CCC(C)(C)C(=O)O[C@H]1C[C@@H](C)C=C2C=C[C@H](C)[C@H](CC[C@@H]3C[C@@H](O)CC(=O)O3)[C@H]21,1.29 (inactive)
2,NC(=O)c1cnccn1,0.616 (inactive)
3,OC[C@H](Cc1ccccc1)Nc1nc(Oc2ccc3c(c2)CCC3)nc2c1ncn2Cc1ccc(-c2ccccc2)cc1,0.712 (inactive)
4,COc1ccc2c3n(c(=NC(=O)c4cccnc4)nc2c1OC)CCN3,-0.738 (inactive)
5,O=C(c1cc(Cc2n[nH]c(=O)c3ccccc23)ccc1F)N1CCN(C(=O)C2CC2)CC1,0.491 (inactive)
6,O=C(Nc1cccnc1)N1CCC(Cc2cccc(Oc3ccc(C(F)(F)F)cn3)c2)CC1,-0.589 (inactive)
7,COc1ccc(C2=N[C@H](c3ccc(Cl)cc3)[C@H](c3ccc(Cl)cc3)N2C(=O)N2CCNC(=O)C2)c(OC(C)C)c1,0.858 (inactive)
8,NC(=O)c1ccc(-c2nc(-c3ccc4c(c3)OCCO4)c(-c3ccccn3)[nH]2)cc1,0.559 (inactive)
9,NC(=O)c1ccc(-c2nc(-c3ccc4c(c3)OCO4)c(-c3ccccn3)[nH]2)cc1,0.53 (inactive)
10,CCOc1ccn(-c2ccc(F)cc2)c(=O)c1C(=O)Nc1ccc(Oc2ccnc(N)c2Cl)c(F)c1,-0.773 (inactive)
11,C/C(=C\C(=O)Nc1ccccc1C(=O)O)c1ccc2ccccc2c1,0.258 (inactive)
12,CCCS(=O)(=O)Nc1ccc(F)c(C(=O)c2c[nH]c3ncc(-c4ccc(Cl)cc4)cc23)c1F,0.0673 (inactive)
13,CCc1cc(Nc2nccc(-c3c(-c4ccc(OC)c(C(=O)Nc5c(F)cccc5F)c4)nc4ccccn34)n2)c(OC)cc1N1CCC(N2CCN(S(C)(=O)=O)CC2)CC1,-0.4 (inactive)
14,Nc1nc2[nH]cc(CCc3ccc(C(=O)N[C@@H](CCC(=O)O)C(=O)O)cc3)c2c(=O)[nH]1,1.34 (inactive)
15,CN(C(=O)c1ccc(F)cc1C(F)(F)F)C1CCN(c2nnc(-c3ccnn3C)c3ccccc23)CC1,-0.541 (inactive)
16,CCCn1c(=O)c2[nH]c(C34CC5CC3C[C@@H](C5)C4)nc2n(CCC)c1=O,0.471 (inactive)

row,SMILES,Z-AUC
1,COc1c(Cl)cc2c([nH]c3cnccc32)c1NC(=O)c1cccnc1C,1.1 (inactive)
2,O=C1CCCC2=C1C(c1[nH]ncc1Cl)N=C(Nc1nc3ccccc3o1)N2 (centres undefined),0.0101 (inactive)
3,N#CC[C@H](C1CCCC1)n1cc(-c2ncnc3[nH]ccc23)cn1,0.476 (inactive)
4,CS(=O)(=O)Oc1ccc2c(NC(N)=O)c(C(=O)c3ccc(Cl)cc3Cl)oc2c1,1.2 (inactive)
5,S=C(NCc1ccc2c(c1)OCO2)N1CCN(c2ncnc3c2oc2ccccc23)CC1,-0.165 (inactive)
6,Nc1ncnc2nc(-c3ccc(N4CCOCC4)nc3)cc(-c3cccc(Br)c3)c12,0.819 (inactive)
7,CS(=O)(=O)c1ccc(C(=O)Nc2ccc(Cl)c(-c3ccccn3)c2)c(Cl)c1,0.211 (inactive)
8,CCOc1cc(N2CCC(O)CC2)ccc1Nc1ncc2c(n1)N(C)c1ccccc1C(=O)N2C,-0.264 (inactive)
9,COCCNCCCn1c(C(=O)CF)c(-c2ccc(C)cc2)c2c(N)ncnc21,0.937 (inactive)
10,C[C@@H]1CN(Cc2ccc(F)cc2)[C@@H](C)CN1C(=O)c1cc2c(C(=O)C(=O)N(C)C)cn(C)c2cc1Cl,0.142 (inactive)
11,OC(CCN1CCCCC1)(c1ccccc1)C1CC2C=CC1C2 (centres undefined),-0.614 (inactive)
12,CNC(=O)c1ccc(C)c(-n2c(C)cc(OCc3ccc(F)cc3F)c(Br)c2=O)c1,-0.231 (inactive)
13,Cc1ccnc(NS(=O)(=O)c2ccc(NC(=O)Nc3ccc(S(=O)(=O)Nc4nccc(C)n4)cc3)cc2)n1,-1 (inactive)
14,COc1cc(Nc2ncc3c(n2)-c2ccc(Cl)cc2C(c2c(F)cccc2OC)=NC3)ccc1C(=O)O,-0.756 (inactive)
15,COc1ccc(COc2cc3oc(=O)c4cc(C(C)O)ccc4c3cc2OC)cc1 (centres undefined),1.06 (inactive)

# Same assay, conditions: PEO1/OlaR viability, CellTiter-Glo luminescence, 96 h; measured here: PEO1 parental Z-AUC; stronger effect = lower value
row,SMILES,Z-AUC
1,CCC(C)(C)C(=O)O[C@H]1C[C@@H](C)C=C2C=C[C@H](C)[C@H](CC[C@@H]3C[C@@H](O)CC(=O)O3)[C@H]21,1.6
2,NC(=O)c1cnccn1,0.733
3,OC[C@H](Cc1ccccc1)Nc1nc(Oc2ccc3c(c2)CCC3)nc2c1ncn2Cc1ccc(-c2ccccc2)cc1,0.249
4,COc1ccc2c3n(c(=NC(=O)c4cccnc4)nc2c1OC)CCN3,-0.328
5,O=C(c1cc(Cc2n[nH]c(=O)c3ccccc23)ccc1F)N1CCN(C(=O)C2CC2)CC1,-0.378
6,O=C(Nc1cccnc1)N1CCC(Cc2cccc(Oc3ccc(C(F)(F)F)cn3)c2)CC1,-1.46
7,Cc1cc(Nc2nc(N[C@@H](C)c3ncc(F)cn3)ncc2Cl)n[nH]1,-1.18
8,COc1ccc(C2=N[C@H](c3ccc(Cl)cc3)[C@H](c3ccc(Cl)cc3)N2C(=O)N2CCNC(=O)C2)c(OC(C)C)c1,0.454
9,NC(=O)c1ccc(-c2nc(-c3ccc4c(c3)OCCO4)c(-c3ccccn3)[nH]2)cc1,0.194
10,NC(=O)c1ccc(-c2nc(-c3ccc4c(c3)OCO4)c(-c3ccccn3)[nH]2)cc1,1.15
11,CCOc1ccn(-c2ccc(F)cc2)c(=O)c1C(=O)Nc1ccc(Oc2ccnc(N)c2Cl)c(F)c1,-0.706
12,C/C(=C\C(=O)Nc1ccccc1C(=O)O)c1ccc2ccccc2c1,0.668
13,CCCS(=O)(=O)Nc1ccc(F)c(C(=O)c2c[nH]c3ncc(-c4ccc(Cl)cc4)cc23)c1F,-0.745
14,CCc1cc(Nc2nccc(-c3c(-c4ccc(OC)c(C(=O)Nc5c(F)cccc5F)c4)nc4ccccn34)n2)c(OC)cc1N1CCC(N2CCN(S(C)(=O)=O)CC2)CC1,-0.657
15,Nc1nc2[nH]cc(CCc3ccc(C(=O)N[C@@H](CCC(=O)O)C(=O)O)cc3)c2c(=O)[nH]1,1.12
16,Cn1c(=O)c(F)c(Nc2ccc(I)cc2F)c2c(=O)n(C[C@@H](O)CO)cnc21,-1.86
17,CN(C(=O)c1ccc(F)cc1C(F)(F)F)C1CCN(c2nnc(-c3ccnn3C)c3ccccc23)CC1,-0.599

row,SMILES,Z-AUC
1,CCCn1c(=O)c2[nH]c(C34CC5CC3C[C@@H](C5)C4)nc2n(CCC)c1=O,0.393
2,COc1c(Cl)cc2c([nH]c3cnccc32)c1NC(=O)c1cccnc1C,0.859
3,O=C1CCCC2=C1C(c1[nH]ncc1Cl)N=C(Nc1nc3ccccc3o1)N2 (centres undefined),0.851
4,N#CC[C@H](C1CCCC1)n1cc(-c2ncnc3[nH]ccc23)cn1,0.0833
5,CS(=O)(=O)Oc1ccc2c(NC(N)=O)c(C(=O)c3ccc(Cl)cc3Cl)oc2c1,1.13
6,S=C(NCc1ccc2c(c1)OCO2)N1CCN(c2ncnc3c2oc2ccccc23)CC1,-1.16
7,Nc1ncnc2nc(-c3ccc(N4CCOCC4)nc3)cc(-c3cccc(Br)c3)c12,1.06
8,CS(=O)(=O)c1ccc(C(=O)Nc2ccc(Cl)c(-c3ccccn3)c2)c(Cl)c1,-0.252
9,CCOc1cc(N2CCC(O)CC2)ccc1Nc1ncc2c(n1)N(C)c1ccccc1C(=O)N2C,0.271
10,COCCNCCCn1c(C(=O)CF)c(-c2ccc(C)cc2)c2c(N)ncnc21,1.02
11,C[C@@H]1CN(Cc2ccc(F)cc2)[C@@H](C)CN1C(=O)c1cc2c(C(=O)C(=O)N(C)C)cn(C)c2cc1Cl,0.03
12,OC(CCN1CCCCC1)(c1ccccc1)C1CC2C=CC1C2 (centres undefined),-0.36
13,CNC(=O)c1ccc(C)c(-n2c(C)cc(OCc3ccc(F)cc3F)c(Br)c2=O)c1,-0.585
14,Cc1ccnc(NS(=O)(=O)c2ccc(NC(=O)Nc3ccc(S(=O)(=O)Nc4nccc(C)n4)cc3)cc2)n1,-0.318
15,COc1cc(Nc2ncc3c(n2)-c2ccc(Cl)cc2C(c2c(F)cccc2OC)=NC3)ccc1C(=O)O,-0.991
16,COc1ccc(COc2cc3oc(=O)c4cc(C(C)O)ccc4c3cc2OC)cc1 (centres undefined),0.636
